# Hits are enriched below; roughly 7.1% of the tested compounds scored in any of these assays.
# IL1B secr inh: qHTS for Inhibitors of Inflammasome Signaling: IL-1-beta AlphaLISA Primary Screen; THP-1 LPS/ATP IL-1B secretion, AlphaLISA, 16 h; active compounds read low; activity change, % at 57.5 µM; 360,000 compounds, 4.7% hits; in the data active means activity change below about -50%; inconclusive means mostly about -30% to -49%; further: on the % scale 0 is the no-effect control and ±100 the full control effect
#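 THP-1 cells pretreated 1 hr with compounds (up to 57.5 uM final), then stimulated with LPS (250 ng/mL final) plus ATP (1.25 mM final); secreted IL-1B measured by AlphaLISA after 16 hr, decreased signal indicating inhibition.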
# MCF10A rereplic: A quantitative high throughput screen for small molecules that induce DNA re-replication in MCF 10a normal breast cells. 350,000 compounds, 2.9% hits. Potency, µM (top dose mostly 46.1 µM), without a hit: top-dose activity, positive = re-replication, actives largely listed as activators. MCF 10A DNA re-replication, Hoechst nuclear intensity, 48 h. AID 624296, 2012; further: potency means the concentration at half of the fitted maximal effect; % of control where 0% means no effect; nearly all actives have a fitted effect of over 50% in size
# SW480 rereplic: A quantitative high throughput screen for small molecules that induce DNA re-replication in SW480 colon adenocarcinoma cells. AID 624297, 2012. 340,000 compounds, 1.8% hits. Potency, µM (top dose mostly 46.1 µM), for the others: top-dose re-replication activation, actives largely listed as activators. SW480 DNA re-replication, Hoechst DNA content imaging, 48 h; further: potency means the concentration at half of the fitted maximal effect; % of control where 0% means no effect; nearly all actives have a fitted effect of over 55% in size
#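 Cells (250 per well) received 23 nL compound or DMSO by pin tool and were kept 48 hr at 37 C, 5% CO2. Nuclei were then stained with Hoechst for 40 min and scanned for DNA content.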
# ATXN viability: Viability Counterscreen for Primary qHTS for Inhibitors of ATXN expression; S2 cells (HEK-293 line with an ATXN2-luciferase reporter) viability, CellTiter-Fluor protease fluorescence, 24 h; Potency, µM (highest dose often 56.7 µM), usual class: cytotoxic; 400,000 compounds, 0.49% hits; further: potency means the concentration at half of the fitted maximal effect; nearly all actives have a fitted effect of over 40% in size
# ATXN2 expr inh: Primary qHTS for Inhibitors of ATXN expression; Potency, µM (highest dose often 57 µM), inactives show at the highest dose activity change, negative = inhibition, most hits filed as inhibitors; 360,000 compounds, 0.72% hits; AID 1745845, 2022; HEK-293 ATXN2-luciferase reporter, luminescence, 24 h; further: potency means the concentration at half of the fitted maximal effect; on the % scale 0 is the no-effect control and ±100 the full control effect; nearly all actives have a fitted effect of over 55% in size
#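 ATXN2-luciferase reporter cells (luciferase flanked by upstream and downstream ATXN2 gene portions) were treated 24 h at 37 °C with compounds at up to 57 uM. SteadyGlo luminescence gave expression; GF-AFC fluorescence gave viability.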
# PINK1 expr mod: A Quantitative High throughput Screen to Identify Chemical Modulators of PINK1 Expression; Potency, µM (highest dose often 76.6 µM), without a hit: top-dose activation (PINK1 increase), hits mostly activators; 410,000 compounds, 0.2% hits; PINK1 immunofluorescence, high-content cytometry, 24 h; AID 624263, 2012; active means well fitted activation curve with a large enough effect; inconclusive means small, poorly fitted or top-dose-only effect; cell line not stated here; further: potency means the concentration at half of the fitted maximal effect; % of control where 0% means no effect; nearly all actives have a fitted effect of over 65% in size
#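 PINK1 protein level read as immunofluorescence by microplate cytometer in a fixed, stained stable cell line after 24 h exposure to five compound concentrations, with CCCP as control.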
# An asterisk follows results filed as active; i = inactive; ? = inconclusive; / = no result given; ! = not confirmed by another sample; [ ] = another dose, or the depositor's remark. Unless noted, the call rests on the fitted dose curve; in most records, active means well fitted curve in the direction sought with a large enough effect; inconclusive means small, poorly fitted or top-dose-only effect, or another doubt; inactive means no such curve, though single readings can be large; an effect the other way counts as inactive or inconclusive.
SMILES,IL1B secr inh,MCF10A rereplic,SW480 rereplic,ATXN viability,ATXN2 expr inh,PINK1 expr mod
CN(C)CC[C@@H](c1ccc(Cl)cc1)c1ccccn1,-110*,0%,-3%,i,-1%,1%
COc1cc2c(cc1OC)C(C)N(C(=O)c1cc(Cl)nc(Cl)c1)CC2 (configuration not stated),85,9.2µM*,8.2µM*,i,-13%,-1%
Cc1ccc(S(=O)(=O)N(CC2CO2)c2ccccc2[N+](=O)[O-])cc1 (configuration not stated),?,14%,8%,i,0%,9%
CN(Cc1ccccc1)C(=O)c1c[nH]c2ccc(S(=O)(=O)Nc3ccccc3F)cc2c1=O,/,/,/,i,7%,0%
CC1CCN(S(=O)(=O)c2ccc(NC(=O)CN3CCCCCC3)cc2)CC1,-50*,?,?,i,-23%,3%
CCC(=O)N1CCC(C)(C(=O)Nc2ccc(OC)c(OC)c2)C1 (configuration not stated),36,/,/,i,4%,0%
COc1ccc(-c2cc3nc(-c4ccccc4)cc(N4CCC5(CC4)OCCO5)n3n2)cc1,-6,20%,23µM*,i,-12%,17%[38.3 µM]
CCc1ccc(S(=O)(=O)N2CCN(c3ccc(Cl)c(Cl)c3)CC2)cc1,/,/,/,i,-7%,2%
COc1ccc(NC(=O)CN2C(=O)c3ccccc3S2(=O)=O)cc1OC,-83*,-28%,-3%,i,3%,1%
Cn1ccnc1C(=O)c1ccc(NN)c([N+](=O)[O-])c1,-217*,?,-4%,i,/,1%
CCOc1ccc(CNCc2c(C(=O)O)n(Cc3ccc(OC)cc3)c3ccccc23)cc1,/,/,/,/,/,-1%
CCOc1ccc(NC(=O)c2c(NC(=O)c3ccccc3Br)sc3c2CCC(C)C3)cc1 (configuration not stated),/,/,/,/,/,1%
C[C@H]1O[C@@H](O[C@H]2[C@@H](O)C[C@H](O[C@H]3[C@@H](O)C[C@H](O[C@H]4CC[C@@]5(C)[C@H](CC[C@@H]6[C@@H]5C[C@@H](O)[C@]5(C)[C@@H](C7=CC(=O)OC7)CC[C@]65O)C4)O[C@@H]3C)O[C@@H]2C)C[C@H](O)[C@@H]1O,-63*,?,0.41µM*,?,0.32µM*,0%
CCc1nc(C)cn1S(=O)(=O)c1ccc([N+](=O)[O-])cc1,-7,-32%,2%,i,-15%,-1%
COc1ccccc1-c1cnn2c(NC3CCCC3)cc(C)nc12,-21,16µM*,28%,i,72%,7%
COc1ccc(-c2nc3scc(CCNS(=O)(=O)c4cccs4)n3n2)cc1,/,/,/,/,/,1%
COc1ccc(-c2csc(NC(=S)NC(=O)/C=C/c3ccco3)n2)cc1OC,-13,6.5µM*,9.2µM*,?,-32%,?
COCCCNC(=O)/C(C#N)=C/c1ccc(F)cc1,-6,0%,0%,i,15%,0%
Cc1cc(C)c(O)c(-c2cc(C(=O)Nc3ccc(S(=O)(=O)N4CCOCC4)cc3)[nH]n2)c1,-86*,?,?,?,18µM*,23%
Cc1ccc(/C=C/C(=O)c2ccc(C)cc2)cc1,?,16%,?,i,13%,?
O=C(N/N=C/c1ccc([N+](=O)[O-])o1)c1cc(-c2ccncc2)nc2ccccc12,-26,5µM*,?,?,?,-1%[38.3 µM]
CN(C)CCN1C(=O)c2cccc3cc(N)cc(c23)C1=O,/,/,/,/,5.4µM*,/
Cc1cccc(CN2CCN(CC(=O)Nc3c(C)cccc3C)S2(=O)=O)c1,/,/,/,/,/,1%
COc1ccc(CC(=O)Nc2sc3c(c2C(=O)Nc2c(C)cccc2C)CCCCC3)cc1,/,/,/,i,5%,-1%
CC1(C)CC(=O)C(C(c2cc([N+](=O)[O-])ccc2Cl)C2C(=O)CC(C)(C)CC2=O)C(=O)C1,41,?,12µM*,?,12%,5%
SMILES,IL1B secr inh,MCF10A rereplic,SW480 rereplic,ATXN viability,ATXN2 expr inh,PINK1 expr mod
CCNc1ccccc(C(=O)/C=C/c2ccc3c(c2)OCO3)c1=O,-9,?,-14%,i,7%,-2%
CCc1nc(SCC(=O)c2ccccc2)c2ccccc2n1,?,?,-6%,i,0%,1%
CCn1nc([N+](=O)[O-])c(C(C#N)c2nc3ccccc3n2C)c(Cl)c1=O (configuration not stated),-94*,?,-2%,i,-3%,-1%
COc1cccc(C2=NOC(C(=O)Nc3cccnc3Cl)C2)c1OC (configuration not stated),60,4%,7%,i,0%,-1%
O=C1Nc2cc(C(=O)NCCCN3CCCC3)ccc2S/C1=C/c1ccccc1F,?,?,18µM*,?,/,1%
COc1ccc(C2NCCc3c2[nH]c2ccccc32)cc1COc1ccc(F)cc1 (configuration not stated),-93*,18µM*,?,32µM*,28µM*,-1%
Cn1c(/C=C/c2ccc(Br)cc2)c([N+](=O)[O-])c(=O)n(C)c1=O,-103*,21µM*,?,?,?,-4%
OC(c1ccc2c(c1)CN(Cc1cccn1-c1cccnc1)CCO2)C1CCCCC1 (configuration not stated),/,/,/,i,/,3%
Cc1ccc(C(C)(C)C)cc1S(=O)(=O)Nc1nc2ccccc2nc1Cl,-14,26%,-13%,i,?,0%
COc1ccc(/C=C/CN2CCCC(CO)(Cc3cccc(Cl)c3)C2)cc1 (configuration not stated),-78*,?,?,i,-20%,9%
COc1ccc(NC(=O)C2CCC(CNS(=O)(=O)c3ccc4c(c3)C(C)(C)C(=O)N4C)CC2)cc1 (configuration not stated),/,/,/,/,/,2%
CCOC(=O)C1(CCOc2ccccc2)CCN(Cc2ccc(OC)c(O)c2)CC1,-52*,19%,?,i,-14%,1%
Cn1nc(-c2ccccc2)c(C(O)c2ccc(Cl)cc2)c1Cl (configuration not stated),21,428%[0.0737 µM],-2%,i,-16%,-2%
COc1ccc(C2=NOC(C(=O)NCc3cccs3)C2)cc1 (configuration not stated),36,9.2µM*,-3%,i,10%,5%
Cc1cccn2c(=O)c(-c3nnn[nH]3)cnc12,/,4%,-4%,i,9%[25.6 µM],/

# Screening results (PubChem)
